A selection: hits, their analogues and other compounds. The true share with any hit is near 4.7%.
D1 agonist: activates the human D1 dopamine receptor. P21728. HEK293 T-REx D1 cells, calcium flux, agonist mode. activation, % at 2 µM. 360,000 compounds, 1% hits. AID 504660; note: 0% is about no effect
Target sequence (P21728 whole entry, looked up): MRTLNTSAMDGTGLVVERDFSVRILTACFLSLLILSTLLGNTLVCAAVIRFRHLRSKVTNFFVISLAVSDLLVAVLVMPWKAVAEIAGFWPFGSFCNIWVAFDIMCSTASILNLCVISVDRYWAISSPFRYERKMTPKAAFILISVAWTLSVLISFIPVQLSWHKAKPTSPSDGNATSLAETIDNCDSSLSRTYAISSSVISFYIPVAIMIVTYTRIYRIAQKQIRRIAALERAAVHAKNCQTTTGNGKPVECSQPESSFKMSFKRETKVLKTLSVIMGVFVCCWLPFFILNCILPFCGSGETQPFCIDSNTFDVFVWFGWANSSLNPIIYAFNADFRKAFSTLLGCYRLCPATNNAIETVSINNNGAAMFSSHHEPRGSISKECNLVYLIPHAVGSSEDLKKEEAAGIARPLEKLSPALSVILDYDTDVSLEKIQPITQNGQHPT
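Tetracycline-induced HEK293 TREx D1 cells, force-coupled to calcium signalling, were dye-loaded with a no-wash calcium kit. Compound was pin-added after a 10 s baseline. Fluorescence was read kinetically at 1 cycle/s for 180 s, with calcium rises flagged as agonism.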
TRHR enhancer: allosteric enhancers of human TRH receptor. P34981. TRHR cells, fluo-8 calcium fluorescence, EC20 TRH enhancement. enhancement, % at 2 µM. 360,000 compounds, 0.66% hits. AID 493056; in the data active = enhancement above about 30%; note: 0% is about no effect
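Enhancer read-out: after compound pinning and an initial kinetic agonist-mode read, an EC20 of TRH (10 nM final) was injected and fluo-8 calcium signal (Ex 480/Em 530) followed at 1 s/cycle for 100 cycles in TRHR-expressing cells.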
D1 antagonist: antagonists of human D1 dopamine receptor. 360,000 compounds, 3.2% hits. HEK293 TREx D1 cells, calcium flux, dopamine EC80; stronger effect = lower value. activity change, negative = inhibition, % at 10 µM; in the data active = activity change below about -30%; note: % is set by controls: 0 for no effect and ±100 for the full control effect
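Compound effects on dopamine-evoked calcium signalling were measured in tetracycline-induced HEK293 Trex D1 cells. Dopamine at EC80 followed a 180 s compound pre-read, and fluorescence was tracked kinetically for 180 s more.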
TRHR agonist: agonists of human TRH receptor; TRHR cells, calcium flux fluo-8, FDSS agonist mode; activation, % at 2 µM; 360,000 compounds, 0.18% hits; P34981; note: 0% is about no effect
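TRHR-expressing cells loaded with fluo-8 calcium dye; 23 nL library compound pin-transferred, kinetic FDSS fluorescence (Ex 480/Em 530) recorded about 180 s for agonist-induced calcium release, before a 10 nM TRH EC20 addition for potentiator mode.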
D1 PAM: potentiators of human D1 dopamine receptor. AID 504651. 360,000 compounds, 0.036% hits. HEK293 TREx D1 cells, calcium flux, dopamine EC20 potentiation. potentiation, % at 10 µM; in the data active = potentiation above about 30%; note: 0% is about no effect
Numbers without * were called inactive; · = no result shown. Cut-off read from the data, not from the text of the source, unless noted: active = activation above about 30%; inactive = the rest.

SMILES | D1 agonist | TRHR enhancer | D1 antagonist | TRHR agonist | D1 PAM
CC1=NNC(=O)/C1=C\c1cn(-c2ccccc2)nc1-c1cccs1 | 6.8 | -13.1 | -39.6* | 2.1 | -18.4
c1ccc2c(c1)OCCOCCOCCOCCOCCOc1ccccc1OCCOCCOCCO2 | 21.7 | -7.1 | -35.7* | 1.8 | -3.2
COc1cccc(/C=C/c2nc(C#N)c(N3CCCCC3)o2)c1 | -0.1 | -5.6 | -11.3 | -1.0 | 2.8
CCN(CC)C(=O)C(Oc1ccc(S(=O)(=O)N2CCCC2)cc1[N+](=O)[O-])c1ccccc1 (stereo unspecified) | 3.8 | -12.7 | -5.5 | -0.9 | -4.3
Clc1ccc(CSc2snnc2-c2ccccc2)c(Cl)c1 | 51.1* | 0.1 | -10.0 | -0.9 | -5.2
CCCCNCCOCCOc1ccc(Cl)cc1Br | 13.7 | 2.9 | -41.3* | -0.1 | -2.6
CCN(C(=O)COC(=O)c1ccccc1NCCO)c1cccc2ccccc12 | 1.6 | -12.7 | -42.6* | 0.1 | -3.2
O=C1C(=O)N(CCCn2ccnc2)C(c2ccc([N+](=O)[O-])cc2)/C1=C(\O)c1ccc2c(c1)OCCO2 (stereo unspecified) | 4.6 | 13.8 | 26.2 | 0.6 | 2.5
CC(C)NS(=O)(=O)c1ccc(Oc2ncc(C(F)(F)F)cc2Cl)cc1 | 21.6 | -2.2 | -26.3 | 0.7 | -6.9
C=CCNC(=O)c1onc(CSc2ccccn2)c1C(=O)NCC=C | 1.7 | 2.1 | -60.0* | -0.3 | -0.1
c1ccc(-n2cnc3cc(NCc4ccncc4)ccc32)cc1 | 10.0 | 1.1 | -38.6* | 0.1 | -3.7
Cc1cc(Cl)ccc1NC(=O)COC(=O)CCNS(=O)(=O)c1ccccc1 | 8.5 | 13.0 | 11.0 | -0.4 | -1.9
COc1ccc(-c2csc(NC(=O)c3ccccc3NS(=O)(=O)c3ccc(C)cc3)n2)cc1 | 9.2 | -6.8 | -39.5* | 0.2 | -9.2
O=C(c1cnc(N2CCN(c3ccccn3)CC2)c2ccccc12)N1CCN(c2cccc(Cl)c2)CC1 | 3.9 | 4.4 | 5.6 | -0.2 | -0.1
CC(C)c1ccc(C2C(C(=O)c3ccco3)=C(O)C(=O)N2CCN2CCOCC2)cc1 (stereo unspecified) | 6.5 | 1.4 | -8.0 | 0.6 | -11.1
CCN(c1ccccc1)S(=O)(=O)c1ccc(C(=O)Nc2cccc(C)n2)cc1 | 5.1 | -3.6 | -35.2* | 1.0 | -8.0
Cn1cc(CNCc2cn(C)nc2-c2ccc(C3CCCCC3)cc2)cn1 | 22.9 | 18.5 | -38.2* | 0.6 | -9.8
COc1cc(NC(=O)Nc2ccccc2OC)c(OC)cc1NC(=O)CN1CCCCC1 | 1.3 | 3.8 | -32.3* | -0.6 | -12.1
COc1ccc(S(=O)(=O)N2CCN(CC(=O)Nc3ccc(F)c(F)c3)CC2)cc1 | 7.9 | -1.4 | -33.1* | 0.3 | -7.8
Cc1ccc(C(=O)Nc2nc3nc(C)cc(=O)n3[nH]2)cc1 | 0.2 | 0.5 | -0.3 | 0.4 | 0.5
COc1cc(Cl)c(C)cc1NC(=O)c1sc2nc3n(c(=O)c2c1C)CCCCC3 | -1.1 | -5.2 | 0.3 | -0.2 | 5.1
CCc1ccc(-c2nc(SCC(=O)NCC3CCCO3)c(-c3ccc(F)cc3)[nH]2)cc1 (stereo unspecified) | 1.6 | -5.6 | -12.5 | 0.8 | -2.2
CC(C)c1ccccc1Oc1c(C(F)(F)F)oc2c(CN3CCN(C)CC3)c(O)ccc2c1=O | 13.1 | 7.4 | -32.7* | -0.1 | -0.8
COC(=O)C1CCN(C(=O)COC(=O)c2ccc(=O)n(Cc3ccccc3)n2)CC1 | 3.0 | 1.4 | 3.7 | 0.1 | 4.5
CCOc1cc(C(=O)Nc2ccccc2N2CCN(S(C)(=O)=O)CC2)cc(OCC)c1OCC | 1.5 | -1.5 | -63.8* | 0.3 | -4.3
SMILES | D1 agonist | TRHR enhancer | D1 antagonist | TRHR agonist | D1 PAM
COc1cccc(C(=O)NC2CCN(CC(=O)Nc3nccs3)CC2)c1 | 1.7 | 3.0 | -32.9* | 0.1 | -1.9
Cc1[nH]c2c(C)cccc2c1CCNC(=O)c1cc2ccccc2oc1=O | -0.7 | 2.6 | 3.4 | 1.7 | -5.3
CCn1c(SCC(=O)N2CCC(C)CC2)nnc1-c1ccccc1O | 0.9 | -5.8 | -2.3 | -0.3 | -3.9
O=C(O)Cc1ccc(NC(=O)Nc2cccc(Cl)c2)cc1 | -0.4 | -5.1 | -50.7* | 0.5 | -5.0
CSc1cccc(NC(=O)N2CCN(c3cc(-c4noc(C)n4)ccc3C)CC2)c1 | 1.1 | -0.5 | 0.7 | -0.2 | -4.1
CCc1ccc(C2=C(C)C(N3CCC(C(=O)NCc4ccc(C)o4)CC3)=NS2(=O)=O)cc1 | 0.2 | 3.4 | -19.1 | -0.6 | -3.0
CCc1ccc(NC(=O)Cn2c(=O)n(CCCC(=O)NCc3ccccc3OC)c(=O)c3ccccc32)cc1 | 2.9 | -1.6 | 2.8 | 0.3 | -0.5
CCOc1ccc(CN(C)c2ccc(S(=O)(=O)N3CCN(C)CC3)cc2[N+](=O)[O-])cc1OC | 27.5 | -8.2 | -44.8* | 2.7 | -6.3
CCOC(=O)/C(C#N)=C/c1ccc(-c2ccc(Br)cc2)o1 | 9.9 | 36.8* | -21.5 | 9.3 | -1.1
CCc1nc2ccccc2n1CCCCOc1ccccc1C | 9.0 | -3.9 | -7.6 | -0.4 | -3.9
CC1CCCN(C(=O)COC(=O)/C=C/c2ccc(C(F)(F)F)cc2)C1 (stereo unspecified) | 5.0 | 8.0 | -46.6* | 0.3 | -16.7
CC1CCCCN1C(=S)Nc1ccc2nc3n(c(=O)c2c1)CCCCC3 (stereo unspecified) | 1.1 | -3.9 | 2.4 | -0.6 | -3.0
C=CCn1c(Cc2nc3ccc(Cl)cc3[nH]2)n[nH]c1=S | 2.7 | -1.5 | 4.3 | 0.7 | 0.1
COc1ccc(S(=O)(=O)Nc2cccc(C(C)=O)c2)cc1Br | 5.9 | -1.7 | -2.0 | -0.1 | 4.5
CN(CC/C=C1/c2ccccc2CSc2ccccc21)CCCO | 30.8* | -5.1 | -29.7 | 3.0 | -7.8
Cc1cccc(NS(=O)(=O)c2ccc3c(c2)CCN3C(=O)C2CCC2)c1 | 8.6 | -2.4 | -25.0 | -0.8 | -0.5
CCN(CC)S(=O)(=O)c1cccc(NC(=O)COC(=O)c2cccs2)c1 | 12.3 | -3.1 | -14.9 | 0.0 | -7.5
CCN(CC)c1cc2c(cc1F)c(=O)c(S(=O)(=O)c1ccc(OC)cc1)cn2Cc1ccccc1 | 11.4 | 2.9 | 5.6 | -0.7 | -1.4
O=C(Nc1cccc(C(=O)OCc2cc(=O)n3c4c(sc3n2)CCCC4)c1)c1ccc(Cl)cc1 | 0.7 | 3.8 | 1.4 | 0.5 | -1.0
O=c1/c(=C\c2ccc(O)cc2)sc2n1C(c1ccccc1)C(c1ccccc1)=NN=2 (stereo unspecified) | 33.2* | -5.6 | -50.7* | 10.0 | -9.7
O=C(c1ccc([N+](=O)[O-])o1)N1CCN(c2nc3c(Cl)cccc3s2)CC1 | 2.6 | -8.3 | -34.0* | -0.2 | -8.9
O=C(O)c1ccc(S(=O)(=O)N[C@H](Cc2ccc(O)cc2)C(=O)O)cc1 | 1.0 | -1.9 | -19.3 | 0.0 | -1.4
COc1cccc(CNC(=O)COC(=O)CCCNC(=O)c2ccc(Cl)cc2)c1 | -1.3 | 8.9 | 2.3 | -0.1 | 1.2

From PubChem BioAssay
